The entries come from a sample that favours hits as a whole.
nsP2pro inh: CHIKV nsP2 protease inhibition, primary qHTS. Q8JUX6. FRET peptide cleavage, nsP2pro, fluorescence 1 h. Potency, µM (highest dose often 24.9 µM), inactives show at the highest dose activity change, negative = inhibition, hits mostly inhibitors. 1.1% of 31,000 active; also: nearly all actives have a fitted effect of over 60% in size
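Purified recombinant nsP2pro (150 nM final) in 10 mM Tris-HCl pH 8.0 with 0.01% Tween 20 was preincubated 15 min at room temperature with compound (7 concentrations, up to 25 uM). FRET peptide 2 substrate (2.5 uM final) was then added; fluorescence was read after 1 h.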
nsP2 cell sec: cell-based CHIKV nsP2 protease inhibition, secondary; shares compounds with nsP2pro inh; cell-based CHIKV nsP2 protease reporter assay; Potency, µM (highest dose often 51.1 µM), for inactives: top-dose activity change, negative = inhibition, actives largely listed as inhibitors; 10% of 450 active; also: nearly all actives have a fitted effect of over 70% in size
CHIKV NSP2 FL: full-length CHIKV NSP2 protease inhibition, selectivity; AID 1964101; shares compounds with nsP2pro inh; Full-length CHIKV NSP2 protease enzymatic counterscreen; Potency, µM (series often up to 50.7 µM), for inactives: at the top dose activity change, negative = inhibition, actives largely listed as inhibitors; 39% of 410 active; also: nearly all actives have a fitted effect of over 65% in size
Furin counterscr: human furin inhibition, counterscreen for nsP2pro inhibitors. shares compounds with nsP2pro inh. Recombinant human furin enzymatic counterscreen, fluorogenic substrate. Potency, µM (highest dose often 50.6 µM), without a hit: top-dose activity change, negative = inhibition, most hits filed as inhibitors. 6% of 410 active. AID 1964102
nsP2 NS23 pep: nsP2pro inhibition on native NS2/3 peptide substrate; shares compounds with nsP2pro inh; Purified CHIKV nsP2 protease, endogenous NS2/3 peptide cleavage; Potency, µM (doses to about 51 µM), inactives show at the top dose activity change, negative = inhibition, usual class: inhibitors; 34% of 410 active; AID 1964103; also: nearly all actives have a fitted effect of over 55% in size
Papain cs: selectivity counter-screen for CHIKV nsP2 protease inhibitors: papain. 5% of 410 active. AID 1964104. shares compounds with nsP2pro inh. Potency, µM (titrated, usually from 51 µM), inactives show at the highest dose activity change, negative = inhibition, actives largely listed as inhibitors. purified papain protease activity, enzymatic inhibition
nsP2pro conf qHTS: CHIKV nsP2 protease inhibition, confirmatory qHTS. CHIKV nsP2 protease enzymatic activity, qHTS. shares compounds with nsP2pro inh. Potency, µM (highest dose often 25.5 µM), without a hit: at the top dose activity change, negative = inhibition, hits mostly inhibitors. 43% of 410 active; also: nearly all actives have a fitted effect of over 75% in size
HCV NS3 counter: selectivity counter-screen for CHIKV nsP2 protease inhibitors: HCV NS3/4A. shares compounds with nsP2pro inh. HCV NS3/4A protease biochemical counterscreen. Potency, µM (series often up to 50.9 µM), usual class: inhibitors. 20% of 410 active. AID 1964106; also: nearly all actives have a fitted effect of over 55% in size
* = called active by the depositor; i = inactive; ? = inconclusive; [ ] = dose if it differs, or a comment. Calls follow the shape of the full dose curve. % is scaled to controls: 0 for no effect and ±100 for the full control effect; potency is read from the fitted curve at half-maximal effect.

SMILES | nsP2pro inh | others
COc1cccc(NC(=S)N2CCN(c3cccc(C(F)(F)F)n3)CC2)n1 | -14.2%
Cc1ccc(-c2ccc(=O)n(CC(=O)NCCCc3ccco3)n2)cc1 | -23.6%
COc1ccc(C(=O)N2CCCN(c3nnc4ccc(Cl)cn34)CC2)cn1 | -24.2%
Cc1ccc(SCC(=O)Nc2cccc(-c3nc4cc(Cl)ccc4o3)c2C)cc1 | -24.3%
O=C(Nc1nc(-c2ccccc2)cs1)c1ccncc1NS(=O)(=O)c1ccc(F)cc1 | i
COc1ccccc1NC(=O)Nc1ccc2ccccc2c1 | 43.5%
O=C(O)CCN(O)C(=O)CCCCCCCCC1CC1 | 6.7%
CN[C@@H]1[C@H](O[C@H]2[C@H](O[C@@H]3[C@@H](O)[C@H](O)[C@@H](N=C(N)N)[C@H](O)[C@H]3NC(=N)N)O[C@@H](C)[C@]2(O)CO)O[C@@H](CO)[C@H](O)[C@H]1O | 2.6%
CCOC(=O)OCC/C(SC(=O)OCC)=C(\C)N(C=O)Cc1cnc(C)nc1N | 0.0%
COC(=O)C1=CO[C@@H](O[C@@H]2O[C@H](CO)[C@@H](O)[C@H](O)[C@H]2O)[C@@H]2C(C)CC(=O)[C@]12O (some centres undefined) | 8.3%[10 µM]
COc1ccc(-n2c(=O)[nH]c3cc(C(=O)NCc4ccc(Cl)cc4)sc3c2=O)nc1OC | 9.8%
CCCCN(CCCC)C(=S)[S-].CCCCN(CCCC)C(=S)[S-].[Zn+2] | 0.556µM* | nsP2 cell sec=?;CHIKV NSP2 FL=0.231µM*;Furin counterscr=7.3µM*;nsP2 NS23 pep=1.63µM*;Papain cs=4.11µM*;nsP2pro conf qHTS=0.356µM*;HCV NS3 counter=i
Cc1cc(C(=O)N2CCc3ncnc(N4CCOCC4)c3CC2)n(C)n1 | -3.2%
C=C(C)C(=O)O[C@H]1C[C@@](C)(O)C2(O)CCC(C)(/C=C3/OC(=O)C(COC)=C31)O2 (some centres undefined) | ? | nsP2 cell sec=?;CHIKV NSP2 FL=?;Furin counterscr=-9.6%[33.5 µM];nsP2 NS23 pep=?;Papain cs=-8.9%[33.5 µM];nsP2pro conf qHTS=?;HCV NS3 counter=?
O=C(Nc1ccc2ncnc(N3CCCC3)c2c1)c1ccc(Cl)s1 | i
C#CCNC(=O)CNC(=O)c1cccc(-c2cc(F)ccc2OC)c1 | -3.9%[39.2 µM]
CC(C)(C)c1cccc(-n2cnc3cc(C(=O)N4CCCCC4)ccc32)c1 | 1.8%
CC1CCc2c(sc(NC(=O)COc3ccccc3)c2C(=O)Nc2ccccc2Cl)C1 (centres undefined) | -2.9%
Cc1cccc(C(=O)Nc2ccc(N3CCC(N4CCCCC4)CC3)c(C(=O)O)c2)c1 | 5.01µM* | nsP2 cell sec=11.4%;CHIKV NSP2 FL=4.61µM*;Furin counterscr=?;nsP2 NS23 pep=14.6µM*;Papain cs=-4.1%;nsP2pro conf qHTS=7.11µM*;HCV NS3 counter=2.59µM*
COc1ccc(-c2cc3c(cn2)CN(CCc2ccccc2)CCN3)cc1OC | i
C/C=C(\C)C(=O)OC1C[C@@]2(COC(C)=O)O[C@H]2/C=C\[C@@]2(C)O[C@@H]2[C@H]2OC(=O)C(COC(C)=O)=C12 (some centres undefined) | 3.42µM* | nsP2 cell sec=-0.3%[17.6 µM];CHIKV NSP2 FL=?;Furin counterscr=-8.3%[17.3 µM];nsP2 NS23 pep=?;Papain cs=-9.1%[17.2 µM];nsP2pro conf qHTS=3.47µM*;HCV NS3 counter=?
Cc1cc(C)nc(NC(=S)N2CCN(S(=O)(=O)c3cccc(C(F)(F)F)c3)CC2)c1 | -4.0%
COC(=O)C1=C(C)NC(C)=C(C(=O)OCCc2ccc(N3CCN(C(c4ccccc4)c4ccccc4)CC3)cc2)C1c1cccc([N+](=O)[O-])c1 (centres undefined) | 1.2%
Cc1c(C(=O)NCC2CCCO2)[nH]c2c1C(=O)CC(c1ccco1)C2 (centres undefined) | -21.6%
Cc1ccc(S(=O)(=O)Nc2cncc(C(=O)Nc3nc(-c4ccccc4)cs3)c2)cc1 | i
SMILES | nsP2pro inh | others
COc1ccc(NCc2cc3cc4c(cc3n(CC(=O)Nc3ccc(C)cc3C)c2=O)OCO4)cc1 | ? | nsP2 cell sec=3.6%
O=C(O)c1cccc(-c2noc(-c3ccccc3C(F)(F)F)n2)c1 | i
COC(=O)/C=C/C12COC(C)(C)C1C(O)C(OC(C)=O)C1(C)C2CCC2(C)C(c3ccoc3)OC(=O)C3OC321 (centres undefined) | ? | nsP2 cell sec=5.0%[17.6 µM];CHIKV NSP2 FL=-7.5%[17.3 µM];Furin counterscr=-6.5%[17.3 µM];nsP2 NS23 pep=-15.5%[17.2 µM];Papain cs=5.4%[17.2 µM];nsP2pro conf qHTS=-4.4%[8.62 µM];HCV NS3 counter=i
Cc1ccc(CS(=O)(=O)c2ncc(Cl)c(C(=O)Nc3nc4ccc(F)cc4s3)n2)cc1 | -0.1%
CCCCN1C(=O)c2ccccc2NC1c1ccc(OC)c(COc2c(C)cc(NC(C)=O)cc2C)c1 (centres undefined) | 2.1%
Cc1oc(=O)oc1COC(=O)N1CC[C@@H](N2CC/C(=C\C3=C(C(=O)O)N4C(=O)[C@@H](NC(=O)/C(=N/O)c5nsc(N)n5)[C@H]4SC3)C2=O)C1 | -2.8%
CNC(=O)c1cccc(-c2cnc(Nc3ccc(Cl)cn3)c3c2CCO3)c1 | i
O=C(c1ccc2c(c1)ncn2-c1ccc(C(F)(F)F)cc1)N1CCCCC1 | i
Fc1ccc(-c2ccc(CNc3nc(-c4ccccc4C(F)(F)F)nc4ccccc34)cc2)cc1 | -8.9%
COc1ccc(C(=O)Nc2nc(-c3ccccc3)cs2)c(NS(=O)(=O)c2ccc(C)cc2)c1 | -2.2%
N#Cc1ccc(CN2CCCC3(Cc4ccccc4NC3=O)C2)cc1 (centres undefined) | -9.3%
Cc1cnc(C2CCOCC2)n1C1CCNCC1 | i
COC(=O)c1ccc2c(c1)S(=O)(=O)N=C2Sc1cc(C)ccc1C | 4.1%
Cc1nc(C(C)N(C)c2ncnc3ccc(-c4ccc5c(c4)OCO5)cc23)cs1 (centres undefined) | i
Cc1ccnc(NC(=S)NC2CN(c3cccc(C(F)(F)F)c3)C2)c1 | 1.7%
CCNC(=O)c1ccc(-c2ccc3ncnc(NCc4nc(C)cs4)c3c2)o1 | i
C=C1C(=O)OC2CC3(C)C(CC12)C(C)=CC(O)C3OC(C)=O (centres undefined) | 125.5%
O=C(O)c1ccc2c(c1)C(=O)N([C@H](Cc1ccc([N+](=O)[O-])cc1)C(=O)O)C2=O | -7.0%
N#Cc1ccc(N2C[C@@H]3OCC(=O)N(CC4CCCCC4)[C@@H]3C2)nc1 | -2.9%[39.2 µM]
O=c1oc2c3c(ccc2c2ccccc12)OCN(Cc1cccc(Cl)c1)C3 | -12.6%
CO[C@H]1c2cc(C(C)C)c(O)c(O)c2[C@@]23CCCC(C)(C)C2[C@@H]1OC3=O (some centres undefined) | 6.1µM* | nsP2 cell sec=-19.1%[33.5 µM];CHIKV NSP2 FL=16µM*;Furin counterscr=-10.3%[33.5 µM];nsP2 NS23 pep=12.7µM*;Papain cs=?;nsP2pro conf qHTS=5.54µM*;HCV NS3 counter=i
Cc1cc(C)nc(NC(=S)N2CCN(c3ccc4c(c3)OCO4)CC2)c1 | 4.4%

High-throughput results from PubChem BioAssay.
